# An excerpt weighted towards active compounds, which were near 2.4% of everything screened.
# D2 PAM-1: Beta-Arrestin HTS for Positive Allosteric Modulators of the Human D2 Dopamine Receptor: Potentiators; actives 0.23% (n = 360,000); DiscoveRx D2 beta-arrestin cells, luminescence, 90 min; 100% = 57 uM dopamine signal; D(2) dopamine receptor (Homo sapiens), P14416; potentiation, % (no concentration beside the values); in the data active = potentiation above about 50%
# Target sequence (P14416 whole entry, looked up): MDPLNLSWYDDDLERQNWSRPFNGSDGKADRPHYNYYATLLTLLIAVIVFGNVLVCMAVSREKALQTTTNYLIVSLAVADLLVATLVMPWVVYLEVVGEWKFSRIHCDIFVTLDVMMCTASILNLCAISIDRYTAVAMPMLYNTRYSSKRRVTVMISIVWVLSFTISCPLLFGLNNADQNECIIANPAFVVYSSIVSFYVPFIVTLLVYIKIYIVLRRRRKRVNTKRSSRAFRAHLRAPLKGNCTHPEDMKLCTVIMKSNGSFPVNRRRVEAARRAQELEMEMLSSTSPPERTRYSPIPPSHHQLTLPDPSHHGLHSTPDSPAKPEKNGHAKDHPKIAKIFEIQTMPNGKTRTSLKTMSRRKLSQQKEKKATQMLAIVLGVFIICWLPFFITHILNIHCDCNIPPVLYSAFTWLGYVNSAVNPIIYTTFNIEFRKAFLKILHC
#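 PathHunter beta-arrestin assay in DiscoveRx D2 cells. Compounds were added with an EC20 of dopamine (50 nM final) for 90 min at 37 deg C. Luminescence was read 1 h after detection reagent, with 57 uM dopamine as the EC100 control.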
# D2 ag-1: HTS Assay for Allosteric Agonists of the Human D2 Dopamine Receptor: Primary Screen for Agonists. D(2) dopamine receptor (Homo sapiens), P14416. HEK293 T-REx D2 cells, calcium flux agonist mode. activation, % at 2 µM. actives 0.53% (n = 340,000). AID 485358, 2010;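 active = activation over 3 SD above normal in the single-dose calcium agonist read, cut at about 30% in these data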
#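 Tetracycline-induced HEK293 T-REx cells with force-coupled D2 receptor, plated overnight at 30 C, loaded with no-wash calcium dye. After a 10 s baseline, compound was pin-added and calcium flux read kinetically for 180 s; calcium rises flagged agonists.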
# D2 antag: HTS Assay for Allosteric Antagonists of the Human D2 Dopamine Receptor: Primary Screen for Antagonists; HEK293 TREx D2 cells, calcium flux, dopamine EC80; AID 485344, 2010; inhibition, % at 10 µM; actives 2% (n = 340,000); in the data active = inhibition above about 30%; inactive = below that, where a call was filed
#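 HEK293 T-REx D2 cells, tet-induced, calcium dye no-wash. Cpd pintool add, 180 s kinetic, then EC80 DA, 180 s kinetic. Ca flux read.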
# D2 PAM-2: HTS Assay for Positive Allosteric Modulators of the Human D2 Dopamine Receptor: Primary Screen for Potentiators | D(2) dopamine receptor (Homo sapiens), P14416 | HEK293 T-REx D2, calcium flux, EC20 dopamine potentiation | potentiation, % at 10 µM | actives 0.34% (n = 340,000);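 active = potentiation over 3 SD above the plate norm, cut at about 30% in these data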
#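 Primary screen. Calcium kinetics in induced HEK293 T-REx D2 cells: compound pre-addition 180 s, EC20 dopamine, 180 s more.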
# D2 ag-2: Beta-Arrestin HTS for Positive Allosteric Modulators of the Human D2 Dopamine Receptor: Agonists; AID 624465, 2012; DiscoveRx PathHunter D2 beta-arrestin, luminescence, 90 min; 100% = 57 uM dopamine signal; activation, % (test concentration not listed); actives 0.084% (n = 360,000); in the data active = activation above about 40%
#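 DiscoveRx PathHunter D2 beta-arrestin cells (2,100/well) attached overnight, then compound-stimulated 90 min at 37 C in HBSS/10 mM HEPES/0.1% Tween-20 buffer; beta-galactosidase complementation read by luminescence after 1 h at ambient temperature. Dopamine 57 uM final (EC100) as control.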
# Hits are given with their value; . = inactive; ? = inconclusive; / = no result shown.
SMILES,D2 PAM-1,D2 ag-1,D2 antag,D2 PAM-2,D2 ag-2
Cc1ccccc1OCC(O)CN1CCCCC1 (stereo unspecified),.,.,.,.,.
C/C=C\C=C/C(=O)Nc1cccc(C2=NOC3(C2)C[C@@H](C(N)=O)N(C(=O)C2(C)CC2)C3)c1 (stereo partly specified),.,.,.,.,.
O=C(CN1CCCCC1)Nc1ccc(C(F)(F)F)cc1Cl,.,.,.,.,.
CCOC(=O)/C=C/C(=O)Nc1ccc(S(=O)(=O)N2CCCCCC2)cc1,.,.,31,.,.
Cc1nnc(N2CCN(C(=O)Nc3cc(F)ccc3F)CC2)c2nn(-c3ccc(Cl)cc3)c(C)c12,/,.,/,.,/
CCOC(=O)c1ccc(NC(=O)Oc2ccccc2)cc1,.,.,.,33.3,.
CCN1CCN(CCC(=O)Nc2cc(C)ccc2C)CC1,.,.,.,.,.
CCNC(=S)NC1CC2CCC(C1)N2Cc1ccccc1 (stereo unspecified),.,.,57.0,.,.
CCCCCCCCC(=O)N/N=C(\C)c1ccc(O)cc1O,.,.,49.0,.,.
CC1CCN(S(=O)(=O)c2ccc3ncn(CC(=O)N4CCN(C)CC4)c(=O)c3c2)CC1,.,.,48.4,.,.
C=CCN1C(=O)/C(=C/C=C2/N(CC)c3ccc(S(=O)(=O)N(C)C)cc3N2CC)SC1=S,.,52.5,.,.,.
Cc1cc(C)cc(-n2cnc3cc(C(=O)NCCc4ccccc4)ccc32)c1,/,.,/,.,/
Cn1nnc2cc(C(=O)N3CCC(c4ccccc4)C3)ccc21 (stereo unspecified),.,.,.,103,.
Cc1nc(-n2nnc3ccccc32)c2c3c(sc2n1)CCCC3,.,.,.,.,.
O=C(c1cnc(N2CCOCC2)c2ccccc12)N1CCN(c2ccccc2)CC1,/,.,/,.,/
O=C(/C=C/c1ccco1)NCC1OCCc2ccccc21 (stereo unspecified),.,.,30.8,.,.
Cc1cccc(OCc2nnc(SCC(=O)NCC3CCCO3)n2C)c1 (stereo unspecified),.,.,.,37,.
Cc1ccc(S(=O)(=O)NC(=O)NCCCCNC(=O)NS(=O)(=O)c2ccc(C)cc2)cc1,.,.,.,.,.
Nc1ccc2c(c1)Cc1cc([N+](=O)[O-])ccc1-2,.,46.8,.,.,.
O=C(NC1CC2CCC(C1)N2Cc1ccccc1)c1cccc(F)c1 (stereo unspecified),.,.,71,.,.
O=C(NCc1ccccc1)C1CCN(S(=O)(=O)c2ccc(N3CCCC3=O)cc2)CC1,.,.,.,.,.
COC(=O)c1[nH]c2cccc(C)c2c1NC(=O)CN1CCN(c2ccccc2OC)CC1,.,39.0,54.4,.,.
COc1ccc(CNC(=O)/C(C)=C\C(=O)O)cc1,.,.,36,.,.
COc1ccc2c(C(=O)CN3CCSCC3)c[nH]c2c1,.,.,.,.,.
[O-]/C(=C(\C(=S)Nc1ccccc1F)[n+]1ccccc1)c1ccc(OC(F)F)cc1,.,.,.,.,.
SMILES,D2 PAM-1,D2 ag-1,D2 antag,D2 PAM-2,D2 ag-2
COc1cc(CN2CCCCCC2)cc(OC)c1O,.,.,.,.,.
Cc1ccc(CNC(=O)c2nc(SCc3ccc(F)cc3)ncc2Cl)cc1,/,.,/,.,/
Cc1cccc(OC(=O)CSc2nnc(-c3ccc4c(c3)OCO4)o2)c1C,/,.,/,.,/
Cc1ccc(C2c3[nH]c4ccccc4c3CCN2C(=O)CCc2ccccc2)cc1 (stereo unspecified),/,.,/,.,/
CCOC(=O)c1cc(NC(=O)c2ccc(Cl)cc2)c(=O)n2c1oc1ccc(Cl)cc12,.,.,31.5,.,.
N#CC1=C(N)NC(SCc2ccc(Br)cc2)=C(C#N)C12CCCCC2,.,/,/,/,.
OCCN1CCN(CC/C=C2/c3ccccc3Sc3ccc(Cl)cc32)CC1,.,.,73,.,.
CCOC(=O)Cc1ccc(NC(=O)N(C(C)C)C2CCN(C(C)=O)CC2)cc1,/,.,/,.,/
CC(=O)NCCCC(=O)NNC1CC(=O)N(c2cccc(Cl)c2)C1=O (stereo unspecified),.,.,37,.,.
Brc1ccc(-c2cn3nc4c(nc3n2)CCCC4)cc1,.,.,.,.,.
O=C(CCCn1c(=O)c2ccccc2n(Cc2ccc(F)cc2Cl)c1=O)NCCc1ccc(Cl)cc1,/,.,/,.,/
O=C(CNc1ccccc1)N/N=C/c1ccc2c(c1)OCCO2,.,.,.,.,.
CN1C2=C(C#N)C(c3ccccc3)(C(F)(F)F)NC(=O)N2c2ccccc21 (stereo unspecified),.,.,32,.,.
COc1ccc(-c2cc(C(C)=O)c(C)n2CCC(=O)Nc2cccc(C)c2C)cc1,/,.,/,.,/
COC(=O)C1CCN(S(=O)(=O)c2ccc(NC(C)=O)cc2)CC1,.,.,.,.,.
Cc1cc(NC(=O)CCCSc2nc(-c3ccco3)cc(C(F)(F)F)n2)n(-c2ccccc2)n1,.,.,.,33.5,.
O=C(Nc1nc2c(s1)CN(Cc1ccccc1)CC2)C1CCC1,.,.,51,.,.
Clc1ccccc1CN(Cc1ccccc1)C(c1cccs1)c1nnnn1C1CCCC1 (stereo unspecified),.,.,50,.,.
COc1cc2c(=O)c(C(=O)c3ccc(C)c(C)c3)cn(Cc3ccccc3F)c2cc1OC,/,.,/,.,/
Cc1ccc(S(=O)(=O)N(C(=O)c2ccncc2)c2ccc(OC(=O)c3ccncc3)c3ccccc23)c(C)c1,90,/,/,/,?
CCc1ccc(C2C(C(=O)Nc3ccc(Cl)cc3)=C(C)Nc3ncnn32)cc1 (stereo unspecified),/,.,/,.,/
Cc1ccc(/C=N\NC(=O)c2ccc3c(c2)OCO3)o1,.,.,32,.,.
Cc1cc(C)cc(N(C(=O)c2ccco2)C(C(=O)NC2CCCC2)c2ccncc2)c1 (stereo unspecified),.,.,37,.,.
COC(=O)c1ccc(NC(=O)CN2CCN(CCO)CC2)cc1,.,.,33,.,.

# Bioassay records: PubChem, National Center for Advancing Translational Sciences (NCATS)
